Hits are enriched below; roughly 10% of the tested compounds scored in any of these assays.
BAZ2B block: inhibitors of human BAZ2B bromodomain; Q9UIF8; AlphaScreen BAZ2B-H3K14Ac peptide displacement; Potency, µM (doses to about 114 µM), for the others: top-dose activity change, negative = inhibition, usual class: inhibitors; 4.4% of 360,000 active; also: potency is read from the fitted curve at half-maximal effect; % is scaled to controls: 0 for no effect and ±100 for the full control effect; nearly all actives have a fitted effect of over 60% in size
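BAZ2B (50 nM) with biotin-H3(5-23)K14Ac peptide (50 nM) in PBS pH 7.4, 0.01% Tween-20, preformed 30 min, then compound 30 min at room temperature; top concentration 110uM. AlphaScreen streptavidin donor/nickel chelate acceptor beads (10 ug/mL final), 20 min dark, signal read.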
HP1b binding inh: blocks HP1-beta chromodomain binding to methylated histone tails | P83916 | AlphaScreen HP1-beta / biotin-H3K9me3 peptide binding | Potency, µM (highest dose often 114 µM), for inactives: at the highest dose activity change, negative = inhibition, actives largely listed as inhibitors | 0.56% of 390,000 active | AID 540317; also: potency is read from the fitted curve at half-maximal effect; nearly all actives have a fitted effect of over 70% in size
Target sequence (P83916 whole entry, looked up): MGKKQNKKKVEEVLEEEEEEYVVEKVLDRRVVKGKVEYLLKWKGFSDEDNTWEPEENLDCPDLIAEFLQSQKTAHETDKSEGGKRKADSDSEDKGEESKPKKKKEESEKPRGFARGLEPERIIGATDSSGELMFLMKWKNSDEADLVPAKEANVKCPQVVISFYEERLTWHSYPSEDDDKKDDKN
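HP1-beta protein (50 nM final) preincubated 30 min at room temperature with biotinylated H3(1-18)K9me3 peptide (50 nM) in PBS pH 7.4, 0.01% Tween-20, then compound added for 30 min. AlphaScreen streptavidin donor/nickel chelate acceptor beads (10 ug/mL final), 30 min dark, luminescence read.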
CtBP-E1A inh: blocks the CtBP interaction with E1A. AlphaScreen GST-E1A/His-CtBP binding, 1536-well; stronger effect = lower value. activity change, % (no concentration beside the values). 0.49% of 340,000 active. AID 651724; in the data active = activity change below about -65%; inconclusive = mostly about -30% to -63%; also: % is scaled to controls: 0 for no effect and ±100 for the full control effect
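Steps: dispense buffer (Tris pH 8.0, NaCl 300 mM, TCEP 1 mM, BSA, Tween 20); add 5X protein mix (GST-E1A, His-CtBP, 125 nM each); pin 23 nL compound; 2 h at 37 °C, dark; add 5X beads (50 ug/mL); 1 h; read.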
Six1-Eya2 blk: inhibitors of human Six1/Eya2 interaction; Q15475+O00167; AlphaScreen GST-Six1/His-Eya2 binding, biochemical; stronger effect = lower value; activity change, % (no concentration beside the values); 0.56% of 360,000 active; AID 651725; in the data active = activity change below about -65%; inconclusive = mostly about -30% to -63%; also: % is scaled to controls: 0 for no effect and ±100 for the full control effect
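AlphaScreen luminescence read after one hour at 37 °C in darkness. Pin-transferred compounds met GST-Six1 and His-Eya2 protein (5X stock 250 nM/500 nM) plus glutathione donor and Ni-chelate acceptor beads (5X, 50 ug/mL).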
G9a block: G9a (human) methyltransferase inhibition. 8.8% of 350,000 active. Q96KQ7. Potency, µM (doses to about 102 µM), for inactives: at the top dose activity, negative = inhibition, usual class: inhibitors. AID 504332. G9a H3K9 monomethylation, AlphaScreen, 2 h; also: potency is read from the fitted curve at half-maximal effect; % is scaled to controls: 0 for no effect and ±100 for the full control effect; nearly all actives have a fitted effect of over 75% in size
Target sequence (Q96KQ7 913-1193 limits assumed): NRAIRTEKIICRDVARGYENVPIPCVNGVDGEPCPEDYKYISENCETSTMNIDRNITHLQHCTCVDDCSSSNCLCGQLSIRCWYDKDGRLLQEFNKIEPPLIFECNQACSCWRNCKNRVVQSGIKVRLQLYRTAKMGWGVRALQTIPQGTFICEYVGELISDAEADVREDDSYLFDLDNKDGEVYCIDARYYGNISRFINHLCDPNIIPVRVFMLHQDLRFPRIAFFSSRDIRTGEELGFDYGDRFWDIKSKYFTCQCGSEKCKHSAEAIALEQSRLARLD
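Using a bead-based AlphaScreen, monomethylated H3K9 product from 2 h room-temperature reactions (G9a 20 nM, peptide 500 nM, SAM 20 uM) was detected with 0.5 ug/mL rabbit anti-H3K9me1 antibody.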
JMJD2A Tudor: inhibitors of human JMJD2A Tudor domain; Potency, µM (series often up to 114 µM), inactives show top-dose activity change, negative = inhibition, most hits filed as inhibitors; 4.4% of 390,000 active; AID 504339; AlphaScreen JMJD2A-Tudor / H3K4me3 peptide binding; O75164; also: potency is read from the fitted curve at half-maximal effect; % is scaled to controls: 0 for no effect and ±100 for the full control effect; nearly all actives have a fitted effect of over 50% in size
Starred values were filed as active, the others as inactive; ? = inconclusive; · = not tested or not shown; ! = not confirmed by another sample; [ ] = dose if it differs, or a comment. Unless noted, calls follow the shape of the dose curve; as a rule, active = well fitted inhibition curve with a large enough effect; inconclusive = small, poorly fitted or top-dose-only effect; inactive = no such curve, though single readings can be large or run the other way.

SMILES	BAZ2B block	HP1b binding inh	CtBP-E1A inh	Six1-Eya2 blk	G9a block	JMJD2A Tudor
O=C(Cc1sc(Nc2ccccc2)nc1-c1ccccc1)NCc1ccccn1	-38%	-17%	5	-7	35µM*	?
Cc1ccc(NC(=O)CNC(=O)N2CC(=O)Nc3ccccc32)cc1F	-3%	4%	-24	-2	11%	?
CCS(=O)(=O)c1ncc(Cl)c(C(=O)Nc2ccc(S(=O)(=O)N3CCC(C)CC3)cc2)n1	-27%[57.1 µM]	3%[57 µM]	-3	20	45µM*	-30%
CC(=O)Nc1cc2c(cc1C(=O)c1ccccc1)OCCO2	-26%	21%	0	19	-27%	-3%
Cc1ccc(OCC(=O)Nc2ccc(O)c(C(=O)O)c2)cc1C	5%	9%	1	4	35µM*	-17%
COc1ccc(S(=O)(=O)Nc2ccc(O)c3ccccc23)cc1	40µM*	?	?	?	?	32µM*
COCCNC(=O)/C(C#N)=C\c1ccc(CNC(=O)C(=O)Nc2ccc(C)c(C)c2)o1	-17%	36%	-1	-1	-8%	-9%
Cc1[nH]c2ccccc2c1SCc1n[nH]c(=S)n1C	-15%	15%	·	-5	4µM*	10µM*
O=C(OCC(=O)C12CC3CC(CC(C3)C1)C2)c1ccc(O)cc1	·	15%	·	-6	·	-25%
CCSC1=NS(=O)(=O)c2ccccc21	·	·	·	·	·	-5%
O=C(NCc1ccco1)C1CCN(c2ccc(S(=O)(=O)N3CCOCC3)cc2[N+](=O)[O-])CC1	-28%	-6%	0	-5	-30%	?
COCc1cc(C)nc2c1C(=O)NC(c1ccc(F)cc1)N2Cc1ccccc1 (centres undefined)	-8%	4%	·	·	14µM*	-15%
Cc1cc(-c2n[nH]c(=S)n2/N=C/c2cccc([N+](=O)[O-])c2)n[nH]1	-12%	?	-27	-26	1.6µM*	7.9µM*
CCOC(=O)c1ccc(Nc2c(-c3ccc(N(C)C)cc3)nc3nc[nH]n23)cc1	?	-15%	·	·	16µM*	-34%
Nc1ccn([C@@H]2O[C@H](CO)[C@@H](O)C2O)c(=O)n1 (some centres undefined)	3%	20%	-1	4	11µM*!	1%
COCCNC(=O)C1CCCN(Cc2ccccc2)CC1 (centres undefined)	·	·	-19	14	·	·
Cc1ccc(S(=O)(=O)N/N=C/c2ccccc2F)cc1[N+](=O)[O-]	?	21%	-6	-1	11µM*	-25%
CCCCC(=O)N(CCOC)c1nnc(-c2ccccc2C)s1	26%	137%	0	-1	·	97%
COc1ccccc1OCCNc1nc2c(c(=O)n(C)c(=O)n2C)n1C	12%	-21%	-11	-16	19%[59 µM]	22µM*
Cc1ccc(-c2cc(C(=O)N3CCN(c4ncccn4)CC3)c3cc(Br)ccc3n2)o1	?	?	-19	-16	?	35µM*
Cc1cc(C)c2[nH]c(C(=O)Nc3ccc(F)cc3Br)cc2c1	-9%	3%	-1	2	50µM*	-19%
CCC(C(=O)Nc1ccc(C(C)=O)cc1)n1c(C)c2cnn(-c3ccccc3)c(=O)c2c1C (centres undefined)	-29%	28%	·	·	7%[59 µM]	-32%
CCN1CCN(CCCN(Cc2ccco2)C(=S)Nc2ccc(Cl)cc2)CC1	-9%	-12%	3	0	?	-23%
CC(=O)c1ccc2c3c(ccc(O)c13)CC2	35µM*	?	3	?	45µM*	45µM*
COC(=O)c1cccc(Cn2nc(C)c([N+](=O)[O-])c2C)c1	-15%	9%	15	3	5%[59 µM]	50µM*
SMILES	BAZ2B block	HP1b binding inh	CtBP-E1A inh	Six1-Eya2 blk	G9a block	JMJD2A Tudor
COc1ccc(-c2cc3nc(C)cc(N4CCN(C(=O)c5cccnc5)CC4)n3n2)cc1	·	·	0	-3	·	·
O=C(/C=C/c1ccc(F)cc1)c1cc(Br)ccc1O	-3%	43%	16	15	100%	23%
COc1ccc2c(c1)c1c(c(=O)n(Cc3ccccc3)c(=O)n1Cc1cc(C)ccc1C)n2C	-2%	26%	·	·	-5%[59 µM]	17%
Cc1ccc(-c2nnn(CC(=O)Nc3nnc(C(C)C)s3)n2)cc1	0%	0%	9	-2	-3%	56µM*
CC(=O)c1cnc(Oc2cc(Cl)ccc2Cl)nc1C	3%	39%	12	7	15%	?
CC(=O)N1CCN(c2ccc(NS(=O)(=O)c3ccc(C)cc3)cc2)CC1	-15%	9%	4	3	45µM*	-26%
Cn1nc(C(=O)NCc2ccccn2)c2ccccc2c1=O	?	16%	-6	-4	-5%[59 µM]	22µM*
Cc1ccc(C)c(C(=O)COC(=O)Cn2c(C)csc2=O)c1	-9%	17%	-2	-3	79µM*	-8%
CN(C)c1ccc(-c2nc3ccccn3c2/N=C/c2ccc(Br)cc2)cc1	11µM*	?	-21	-9	10µM*	45µM*
CC1=Nc2ccccc2/C1=C/c1c(N)n2c(S(=O)(=O)C(C)C)nsc2nc1=O	?	4%	-9	-19	13%	-20%
COCCN(C(=S)Nc1ccc(OC)c(Cl)c1)C1CCN(C(C)=O)CC1	·	·	-24	8	·	·
Cc1ccc(OCC(=O)Nc2ccc3c(c2)ncn3C)cc1	·	20%[57 µM]	4	-8	·	12%
COc1ccc(CNC(=O)c2ccc(-c3nc(CSc4ccccc4)c(C)o3)cc2)cc1OC	-24%	38%	·	·	-4%[59 µM]	-1%
CCS(=O)(=O)NCC(c1ccco1)N1CCN(c2ccc(F)cc2)CC1 (centres undefined)	-20%	34%	23	0	7%[59 µM]	-13%
COc1ccccc1CNC(=O)CCC1N=C2c3ccccc3N=C(SCC(=O)Nc3ccc(N(C)C)cc3)N2C1=O (centres undefined)	-36%	-16%	·	·	-43%[59 µM]	?
COc1ccc(N2CCN(Cc3nc(Cc4cccc(F)c4)no3)C(C)C2)cc1 (centres undefined)	25µM*	?	-25	?	·	50µM*
CC(C)(C)NC(=O)NC(=O)CN1CCN(c2ccc(O)cc2)CC1	-27%	?	6	2	3.2µM*	22µM*
S=C(Nc1ccccc1)Nc1nc2ccccc2n1CCOc1ccc(Br)cc1	3.2µM*	-1%	4	-12	?	?
C/C(CC(C)(C)c1ccccc1)=N\NS(=O)(=O)c1ccccc1	-22%	39%	11	1	25µM*	-7%
COc1cc(OC)c(OC)cc1/C=C1\CCC/C(=C\c2cc(OC)c(OC)cc2OC)C1=O	28µM*	32µM*	-4	-15	40µM*	28µM*
O=C(CSc1n[nH]c(-c2ccccc2)n1)NCCCc1ccccc1	5%	18%[57 µM]	·	·	12%[59 µM]	-12%
CCCCC(CC(O)COCC(C)C)C(=O)NNC(=S)Nc1ccccc1 (centres undefined)	0%	27%	10	-4	8.9µM*	1%
